Screen size: about 310,000 compounds; about 1,900 (0.61%) were called active.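 The calls were made as follows: active = plate-corrected calcium response at least 3 library SD above typical, normal starting fluorescence, not activating the receptor alone; inactive = the rest.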 The sample as a whole holds a higher share of actives than the screen did.

In this assay the target is Mas-related G-protein coupled receptor member X1 (Homo sapiens) (UniProt Q96LB2). Put plainly: allosteric enhancers of human MrgX1 signaling – HEK293 cells, Fluo-4 calcium flux, primary screen (AID 588675).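 Also: compound read alongside a low EC10 to EC30 dose of BAM8-22 agonist.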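 As to B-score: peak minus trough fluorescence over baseline measured at the second addition.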 To be noted: MrgX1-HEK293, Fluo-4 calcium flux, FDSS, at 10 µM; hits give high values. In general terms: Calcium flux is commonly read through the fluorescence of an indicator in the cells.
Mas-related G-protein coupled receptor member X1 (Homo sapiens), sequence (Q96LB2 whole entry, looked up): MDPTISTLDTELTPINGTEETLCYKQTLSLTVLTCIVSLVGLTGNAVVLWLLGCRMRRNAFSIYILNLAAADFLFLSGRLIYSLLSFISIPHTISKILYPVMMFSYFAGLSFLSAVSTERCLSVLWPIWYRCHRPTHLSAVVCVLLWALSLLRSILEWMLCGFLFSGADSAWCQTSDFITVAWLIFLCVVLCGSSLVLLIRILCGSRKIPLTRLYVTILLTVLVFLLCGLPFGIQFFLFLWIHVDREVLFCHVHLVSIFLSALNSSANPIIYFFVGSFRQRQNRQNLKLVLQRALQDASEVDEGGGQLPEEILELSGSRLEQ
Regarding `Cc1ccccc1-n1c(C)cc(/C=C2\NC(=O)NC2=O)c1C`, the B-score result was “inactive”.
The figure for `COC(=O)c1ccc(/C=N/N2C(C)CCCC2C)cc1` (configuration not stated) is 6.7 (active).
As for `CCC(C)Sc1nc(C)nc2c1c(=O)n(C)c(=O)n2C` (configuration not stated), the B-score is 17.1 (active).
The entry for `Cc1ccc(C2C3=C(Nc4[nH]n(-c5ccccc5)c(=O)c42)c2ccccc2C3=O)cc1` (configuration not stated) is “inactive”; for `COc1ccc(-c2cc(C(=O)NC(Cc3c[nH]c4ccccc34)C(=O)O)c(C)o2)cc1OC` (configuration not stated) it is “inactive”; for `CCC(=O)NC(=Nc1nc2ccccc2s1)NC(=O)CC` it is “inactive”.
With `C/C(=N\Nc1nc2ccccc2[nH]1)c1cccs1`, the B-score result was “inactive”.
To `Cc1ccc(C2Nc3cccc4cccc(c34)N2)cc1` belongs “inactive”; to `COc1cc(Nc2nc3ccc(Cl)cc3n3cnnc23)cc(OC)c1OC`, “inactive”.
The entry for `COc1ccc(C(=O)NCc2nnc(SCC(=O)Nc3cccc(OC)c3)o2)cc1` is “inactive”; for `CCOc1ccc2nc(/N=C/c3nc(-c4ccccc4)oc3O)sc2c1` it is 18.1 (active); for `COc1ccc(CCNS(=O)(=O)c2cccc([N+](=O)[O-])c2)cc1` it is “inactive”.
The entry for `COc1ccc(CNc2c(CO)cnc3c2cnn3C)cc1` is “inactive”; for `CC1(C)C=Cc2c(ccc3c2OC[C@@H](c2ccc(O)cc2O)C3)O1` it is “inactive”; for `Cc1cc(C(=O)N2CCC(C(=O)O)CC2)c(C(F)(F)F)o1` it is “inactive”.
For `Cc1ccc2c(C)c(C(=O)N(C)Cc3ccncn3)oc2c1C`, the B-score entry is “inactive”.
The figure for `COC(=O)Cc1cc(=O)n(-c2nc3ccccc3s2)[nH]1` is 7.64 (active); for `CCN(CC)C(=O)CC1(c2ccccc2OC)CCOC(C(C)C)C1` (configuration not stated) it is “inactive”; for `Cc1nnc(SCC(=O)NC(=O)NC2CCCC2)n1N` it is “inactive”.
For the compound `CC(=O)NS(=O)(=O)c1ccc(N/C(N)=N/c2nc(C)cc(C)n2)cc1`, the B-score entry is “inactive”.
To `Cc1cccc(NC(=O)C(C)N2C(=O)C3C4CC(C(Br)C4Br)C3C2=O)c1` (configuration not stated) belongs 9.03 (active); to `COc1ccc(OC)c2sc(NC(=O)C3COc4ccccc4O3)nc12` (configuration not stated), “inactive”.
Turning to `Cc1ccccc1-c1n[nH]c(=S)n1C`, the B-score result is “inactive”.
`Cn1c(=O)c2c(nc(N/N=C/c3cccs3)n2Cc2ccc(Br)cc2)n(C)c1=O`: the B-score entry was “inactive”.
For `Cn1c(/C(C#N)=C2/CCCCCN2)nc2ccccc21`, the B-score is 8.34 (active).
To `Cc1ccc2c(c1)C1CN(C)CCC1N2S(=O)(=O)c1ccc(Oc2ccc([N+](=O)[O-])cc2)cc1` (configuration not stated) belongs “inactive”; to `CC1=C(C/C=C(\C)CCCC(C)CCCC(C)CCCC(C)C)C(=O)c2ccccc2C1=O` (configuration not stated), “inactive”.
The entry for `S=C(NCCc1ccccc1)NCC1CCCO1` (configuration not stated) is “inactive”; for `Cc1nc2ccccc2n1CC(O)c1ccccc1` (configuration not stated) it is “inactive”.
Regarding `O=C(c1ccc(OC2CCN(C(=O)c3cccnc3)CC2)cc1)N1CCCCCC1`, the B-score was 6.62 (active).
On to `CCC1=C(OC(=O)N(CC)CC)N2C(=O)OC(=NCC3CC3)[C@]2(C)[C@H]2C1=CC[C@H]1C(=O)N(CC(=O)OC)C(=O)[C@H]12`, for which the B-score result was “inactive”.
The entry for `CCN(CC(=O)Nc1ccccc1OC)C(=O)Cn1cnc2ccccc2c1=O` is “inactive”; for `O=C(N/N=C/C=C/c1ccccc1)C1CC1(c1ccccc1)c1ccccc1` (configuration not stated) it is 14.2 (active).
As to `CCOC(=O)c1ccccc1NC(=S)N1CCC(C(N)=O)CC1`, the B-score entry is “inactive”.
The entry for `COc1cc(S(=O)(=O)N(Cc2cccs2)C2CC2)ccc1-n1cnnn1` is “inactive”; for `CCc1ccc(N(CC(=O)Nc2sc3c(c2C(=O)OC)CCCC3)S(C)(=O)=O)cc1` it is 8.16 (active); for `Cc1cc(N2C(=O)c3ccc(C(=O)NCc4ccccc4)cc3C2=O)no1` it is “inactive”.
The entry for `Cc1cccc(C)c1NC(=O)N1CC=C(n2c(=O)[nH]c3ccccc32)CC1` is “inactive”.
To `O=C(Nc1ccccc1N1CCCC1)c1ccc2ccccc2c1` belongs “inactive”.
`COc1ccc(S(=O)(=O)N2CCCC(C(=O)NCCCn3ccnc3)C2)cc1OC` (configuration not stated): the B-score result is “inactive”.
As for `N#C/C=C(/c1ccc(F)cc1)N1CCOCC1`, the B-score result is “inactive”.
To `COc1ccc(Cc2nnc(SCC(=O)Nc3ccc(C)c(C)c3)o2)cc1OC` belongs “inactive”; to `COc1cc2c(cc1OC)C(c1ccccc1Br)NC(=O)C2` (configuration not stated), “inactive”.
To `COC(=O)Cn1c(O)c(N=NC(=O)OC)c2ccccc21` belongs 7.73 (active); to `Nc1cc(OC(=O)c2ccccc2Br)nn1S(=O)(=O)c1ccccc1`, 7.83 (active); to `COc1ccc(CCNS(=O)(=O)c2cccc3cccnc23)cc1OC`, “inactive”.
With `CC(C)(C)NC(=O)CSc1nnc(NC(=O)CCc2ccccc2)s1`, the B-score entry is “inactive”.
The figure for `Cc1ccc(S(=O)(=O)N(C)c2nc3ccccc3n3c(C(C)C)nnc23)cc1` is 6.54 (active); for `CC(C)OC(=O)c1ccc(COc2ccc3ccc(=O)oc3c2)o1` it is “inactive”; for `COC(=O)c1ccc(NC(=O)C(C)N2C(=O)c3ccccc3C2=O)cc1` (configuration not stated) it is “inactive”.
The entry for `O=C(NC1CC1)C1CCCN(C(=O)NC2CCCCC2)C1` (configuration not stated) is “inactive”; for `O=C(COC(=O)c1ccc(NS(=O)(=O)c2cccs2)cc1O)Nc1ccc(F)cc1` it is 9.09 (active); for `Cn1nc(C(F)(F)F)c(-c2ccc(F)cc2)c1NC(=O)CSCC(=O)O` it is “inactive”.
The entry for `C=C1c2c(Cl)ccc(O)c2C(O)=C2C(=O)[C@]3(O)C(O)=C(C(N)=O)C(=O)[C@@H](N(C)C)[C@@H]3[C@@H](O)C12` (some centres not stated) is “inactive”; for `CC(C)(Oc1ccc(C2CC2(Cl)Cl)cc1)C(=O)O` (configuration not stated) it is “inactive”; for `CN(C)CCCCCN(C)Cc1cc2ccccc2o1` it is “inactive”.
As to `Cc1ccc(/C=C/C(=O)O)cc1S(=O)(=O)N1CCC(Cc2ccccc2)CC1`, the B-score entry is “inactive”.
As to `CN(C)c1ccc(Nc2c3c4c(cccc4n(C)c2=O)C(=O)c2ccccc2-3)cc1`, the B-score result is “inactive”.
`COc1ccc(/C(C)=N/NC(=O)CCC(=O)Nc2ccc(Cl)cc2Cl)c(OC)c1`: the B-score entry was “inactive”.
On to `Cn1c(S(=O)(=O)O)nc2ccccc21`, for which the B-score result is “inactive”.
For `CC1=C(C(=O)Nc2cc(C)ccn2)C(c2cnn(C)c2)C2=C(CC(c3ccccc3)CC2=O)N1` (configuration not stated), the B-score entry was “inactive”.
The figure for `Cc1nonc1C1CCCN1Cc1nc(-c2ccc(F)cc2F)oc1C` (configuration not stated) is 7.14 (active); for `CC(C)CCn1cnc2c1c(=O)n(CC(=O)NC(N)=O)c(=O)n2Cc1ccccc1` it is “inactive”.
Regarding `CCOc1ccc2nc(N(CCCN(C)C)C(=O)c3ccc(C(=O)c4ccccc4)cc3)sc2c1`, the B-score result is “inactive”.
Take `CCCC1CCC(=NNC(=S)NCCc2ccccc2)CC1` (configuration not stated): the B-score result was “inactive”.
For `CCS(=O)(=O)C1=NSC2=NC(=O)/C(=C\c3cc(C)n(-c4cccc(OC)c4)c3C)C(=N)N21`, the B-score was 10.5 (active).
To `Cc1nn(-c2ccc([N+](=O)[O-])cc2)c(N)c1-c1ccccc1` belongs “inactive”.

Values taken from PubChem BioAssay AID588675 (Johns Hopkins Ion Channel Center, 2011).
